# High-throughput results deposited in PubChem BioAssay by several laboratories.
# A selection: hits, their analogues and other compounds. The true share with any hit is near 27%.
# CYP2C9 activ: activators of human CYP2C9. AID 1024. P11712. activation factor at 5 µM. 96,000 tested, 1.4% active. recombinant CYP2C9, luciferin-H conversion, luminescence; stronger effect = higher value; factor 1 = untreated enzyme, 0 = blocked;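 active = activation factor of 2 or more for CYP2C9 at a 5 µM dose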;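 also: 0 = sulfaphenazole-blocked wells and 1 = vehicle-only wells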
# CYP2C9 inh: inhibitors of human CYP2C9; inhibition, % at 5 µM; CYP2C9 Supersomes, luciferin-H conversion, luminescence; AID 777; P11712; 96,000 tested, 20% active;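 active = blocking of liver enzyme CYP2C9 beyond about 50% at 5 µM, limit read from the data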
# sEH activator: soluble epoxide hydrolase (human) activation | activation, % at 2 µM | 91,000 tested, 0.04% active | purified human sEH enzymatic activity, activator screen; in the data active = activation above about 37%
# CYP2C19 activ: activators of human cytochrome P450 2C19 | P33261 | recombinant CYP2C19, luciferin-H EGE luminescence; stronger effect = higher value; 0 = fully inhibited enzyme, 1 = untreated enzyme | AID 1025 | 96,000 tested, under 10 active | activation factor at 5 µM;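 active = activation factor of at least 2 at 5 µM in the primary screen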;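 also: 0 = wells with 2.5 mM tranylcypromine and 1 = vehicle-only wells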
# Target sequence (P33261 whole entry, looked up): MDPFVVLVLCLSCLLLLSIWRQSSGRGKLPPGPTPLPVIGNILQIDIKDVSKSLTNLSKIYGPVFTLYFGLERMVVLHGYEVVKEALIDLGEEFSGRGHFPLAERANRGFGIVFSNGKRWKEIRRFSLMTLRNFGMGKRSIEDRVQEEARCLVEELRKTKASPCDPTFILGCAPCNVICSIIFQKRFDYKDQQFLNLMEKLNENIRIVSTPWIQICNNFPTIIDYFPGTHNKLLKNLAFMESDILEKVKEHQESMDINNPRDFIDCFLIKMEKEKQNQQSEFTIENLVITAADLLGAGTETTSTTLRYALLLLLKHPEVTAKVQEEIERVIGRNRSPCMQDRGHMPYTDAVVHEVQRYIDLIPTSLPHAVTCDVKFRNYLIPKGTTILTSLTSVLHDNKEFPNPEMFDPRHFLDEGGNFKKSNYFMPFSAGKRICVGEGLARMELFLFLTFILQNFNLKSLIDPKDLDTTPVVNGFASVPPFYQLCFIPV
# CYP2C19 inh: inhibitors of human CYP2C19 | 96,000 tested, 21% active | P33261 | inhibition, % at 5 µM | CYP2C19 Supersomes, luciferin-H EGE luminescence, 30 min | AID 778;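 active = CYP2C19 inhibition above a set limit at 5 µM in the primary screen, cut at about 50% in these data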;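 also: plate controls were negative control wells for no effect and 2.5 mM tranylcypromine positive control for full effect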
# sEH inhibitor: inhibitors of human soluble epoxide hydrolase; P34913; recombinant human sEH enzymatic activity assay; inhibition, % at 2 µM; 91,000 tested, 0.34% active; AID 707; in the data active = inhibition above about 80%
# * marks the source's active call; other numbers are inactive results; / = no result shown.
SMILES,CYP2C9 activ,CYP2C9 inh,sEH activator,CYP2C19 activ,CYP2C19 inh,sEH inhibitor
O=C(COC(=O)c1ccccn1)NC12CC3CC(CC(C3)C1)C2,0.8,22,3,0.2,80*,0
Cn1cc(S(=O)(=O)Nc2cccc(F)c2)c(=O)n(C)c1=O,0.9,12,13,0.8,20,-15
CCn1c(Cn2nnc(-c3ccccc3)n2)nnc1SCC(=O)Nc1ccc(C(C)=O)cc1,0.6,40,6,0.7,26,-6
CC(SCc1ccccc1)C(=O)NC1CCCC1 (stereo not given),0.3,74*,1,0.2,83*,1
O=C(c1ccco1)N1CCN(C2CCCC2)CC1,1.1,-6,/,0.7,28,/
COc1cccc(NC(=S)NCCC(c2ccccc2)c2ccccc2)c1,0.3,68*,-66,0.4,55*,67
COc1ccccc1NC(=O)/C(C#N)=C/C=C/c1ccco1,3*,-203,-16,1,-4,18
N#Cc1cc2c(nc1SCC(O)CS(=O)(=O)Cc1ccccc1)CCCC2 (stereo not given),0.4,58*,0,0.8,22,5
COC(=O)c1[nH]c2ccccc2c1NC(=O)CN1CCC(C(N)=O)(N2CCCCC2)CC1,0.5,49,12,0.8,18,-8
Fc1ccccc1N1CC(c2ccccc2)C(c2cccs2)=N1 (stereo not given),0.4,60*,31,0.8,24,-35
COc1ccc(OCC(O)Cn2cnc(-c3ccc(Br)cc3)c2)cc1 (stereo not given),/,/,-12,/,/,13
O=C1CCCN1CC(CN1CCOCC1)Sc1nnnn1-c1ccccc1 (stereo not given),1.1,-6,-4,0.7,27,5
O=C(Nc1nc(-c2cccs2)cs1)c1cccc(S(=O)(=O)N2CCCCCC2)c1,0.1,94*,/,0.3,72*,/
COc1ccc(C(=O)CSc2nnc(CNc3nc(-c4ccccc4)cs3)n2C)cc1,0.4,62*,9,0.4,64*,-8
COc1ccc(S(=O)(=O)CC(O)CN2CCCC2=O)cc1 (stereo not given),1.2,-18,-10,1.1,-8,8
Cn1c(SCC(=O)Nc2ccccc2F)nnc1-c1cc2ccccc2o1,0.8,17,5,0.8,16,-2
COc1ccc(S(=O)(=O)Nc2nc3ccccc3s2)cc1,0.5,50*,16,0.9,8,-15
O=C(NC1=NCCS1)C1Cc2ccccc2CN1C(=O)c1ccccc1 (stereo not given),0.6,42,3,0.2,79*,-2
CCOc1ccc2[nH]c3c(N4CCN(c5ccccn5)CC4)ncnc3c2c1,0.3,69*,5,0.2,80*,-6
N/C(COc1ccccc1)=N\NS(=O)(=O)c1ccccc1,1.2,-19,1,0.8,21,2
Cc1c(CCO)c(=O)n(C)n1C(=O)c1ccc(F)cc1,1,2,-3,0.7,26,3
CNC(=O)CN1C(=O)NC2(CCc3ccccc32)C1=O (stereo not given),0.8,16,13,0.8,25,-10
N#Cc1cc([N+](=O)[O-])c(-n2nnc3ccccc32)c([N+](=O)[O-])c1,0.3,66*,1,0.6,42,2
Cc1ccc(Cl)c(OCC(=O)NCc2ccco2)c1,1.4,-38,-9,0.7,32,7
COc1ccc(C2(O)CCN(Cc3nnnn3Cc3ccc(C)cc3)CC2)cc1,0.4,63*,-4,0.5,51*,3
SMILES,CYP2C9 activ,CYP2C9 inh,sEH activator,CYP2C19 activ,CYP2C19 inh,sEH inhibitor
O=C(COc1ccc(Cl)cc1)NNC(=O)C(=O)N1CCCCC1,1,0,19,0.9,8,-14
COc1ccc(Cn2nnnc2CN2CCc3ccccc32)cc1,0.1,92*,-2,0,99*,2
O=C(CN1C(=O)NC2(CCCCCC2)C1=O)N1CCN(S(=O)(=O)c2ccc(Cl)cc2)CC1,0.9,10,/,0.9,8,/
CSCC[C@H](NC(=O)OC(C)(C)C)c1nnc(SCc2cccc(F)c2)o1,0.3,69*,11,0.2,80*,-12
O=C(CN(Cc1ccco1)C(=O)CNS(=O)(=O)c1ccc(F)cc1)NCc1ccc(F)cc1,1,-3,/,1,-3,/
O=C(CN(CC1CCCO1)S(=O)(=O)c1ccc(S(=O)(=O)NC2CC2)cc1)Nc1ccccc1 (stereo not given),0,97*,-3,0.3,74*,3
O=C(Nc1ccn(Cc2ccccc2F)n1)c1ccc(COc2ccccc2Cl)cc1,0.1,86*,8,0.2,79*,-6
CN(CC(=O)NCc1ccc(Cl)cc1)S(=O)(=O)c1cccc2nsnc12,0.8,20,4,0.2,82*,-4
Cc1ccccc1-n1c(-c2ccncc2)n[nH]c1=S,0.7,29,/,0.5,54*,/
Cc1ccc(C(=O)N(c2ccccc2)C2CC(C)N(C(=O)c3ccco3)c3ccccc32)cc1 (stereo not given),0.1,94*,-5,0.5,52*,6
CCNc1nc(NCC)nc(Nn2cnnc2)n1,1.1,-12,9,1,2,-7
COCCNc1oc(COc2cccc(C)c2)nc1C#N,0.9,10,-3,0.4,57*,6
CC(c1nc2ccccc2o1)N1C(=O)c2ccccc2C1=O (stereo not given),/,/,7,/,/,-7
CCCn1nnc(NC(=O)c2cccc(Cl)c2)n1,/,/,6,/,/,-6
Cc1nc(N2CCCC2)c2nnn(Cc3ccccc3Cl)c2n1,0.5,45,/,0.1,91*,/
CC(=O)Nc1cccc2c1OCCO2,1,0,-5,1,0,4
Clc1ccc(OCCn2cnc3ccccc32)c(Cl)c1,/,/,-2,/,/,0
N#Cc1nc(-c2cccs2)oc1NCCc1ccccc1,0.3,68*,6,0.7,26,-8
COc1ccccc1-c1cn(S(=O)(=O)c2ccc(F)cc2)nc1N,0.1,86*,0,0,97*,-1
Cc1ccc(C2CC(=O)c3cnc(NC(=O)c4ccco4)nc3C2)cc1 (stereo not given),0.8,22,2,0.8,20,-4
CC(C)(C)c1ccc(OCCNC(=O)c2ncn[nH]2)cc1,0.5,53*,13,0.2,75*,-13
COc1ccc(CCN2C(=O)CC(NCc3ccc4c(c3)OCO4)C2=O)cc1OC (stereo not given),0.8,20,1,0.7,33,-1
Cc1cccc(N(CC(=O)N2CCOCC2)S(C)(=O)=O)c1C,1.2,-17,4,1.1,-5,-3
O=C(CC(=O)c1ccccc1)Nc1ccc2c(c1)OCCO2,1.1,-13,-4,0.8,20,4
Cc1ccc(N(C(=O)c2ccncc2)C2C=CS(=O)(=O)C2)cc1 (stereo not given),1.1,-9,-1,1.1,-8,0
Cc1ccc(C)c2nc(N3CCCC3)c(C#N)cc12,1.4,-42,/,1,0,/
C=CCSc1nnc(-c2ccc(Cl)cc2Cl)o1,0.7,32,-3,0.2,84*,5
COC(=O)[C@H](C)NC(=O)Nc1ccc(C)c(C)c1,0.7,31,10,0.8,24,-9
